Inconclusive results are not listed. Unless noted, the call rests on the fitted dose curve; in most records, active means well fitted curve in either direction with a large enough effect (not every such curve was filed as active); inconclusive means small, poorly fitted or top-dose-only effect, or another doubt; inactive means flat fitted curve, though single readings scatter.
Test system: not listed separately
Experiment: Stat Signaling Pathway (AID 446);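 further: ME-180 cervical cancer cells given 40 pM IL-6 alongside compound; SIE-controlled beta-lactamase reporter measured as 460/530 nm FRET emission ratio; on the % scale 0 is the no-effect control and ±100 the full control effect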
Details: ME-180 (cervical carcinoma) SIE beta-lactamase reporter, IL-6 stimulated, 5 h; at 7.69 µM (top of the series) unless noted
Summary of the method: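 Normalization used AC90 stimulation (300 pM IL-6) and AC90 inhibition (125 nM pan-JAK inhibitor at 40 pM IL-6). The underlying signal is SIE-driven beta-lactamase in ME-180 cells after 5 h IL-6 exposure with compound.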

activity, negative = inhibition, inactive:
O=C(O)[C@H]1CC=CC[C@@H]1C(=O)Nc1cccc(O)c1 1.44%
O[C@@H](c1cc([C@@]23C[C@H]4CC[C@@H]2C[C@H](C4)C3)nc2c(Cl)cc(Cl)cc12)[C@@H]1CCCCN1 0.88%
CCOC(=O)c1cnc(N(C)C)nc1SC(=N)N -0.214%
OC[C@@H]1O[C@H](n2cnc3c(/C=C(\O)c4ccccc4)ncnc32)[C@H](O)[C@@H]1O -0.249%
Cc1nc2ccccc2nc1-c1ccc(N=[N+]([O-])c2ccc(-c3nc4ccccc4nc3C)cc2)cc1 -5.62%
O=C1[C@@H]2[C@@H](C(=O)N1c1ccc(OCc3ccccc3)cc1)[C@@H]1c3ccccc3[C@@H]2[n+]2ccccc21 4.93%
Cc1ccc(C2=C(Cl)C(=O)C(c3ccc(C)cc3)=C(Cl)C2=O)cc1 -13.6%
C[C@@]12CC[C@@H]3[C@H](CCC4=CC(=O)CC[C@]43C)[C@@H]1CC[C@@H]2C(=O)Cn1cnc2c(=S)nc[nH]c21 -2.06%
Cc1ncn(-c2ccccc2O)c1C 6.2%
O=[N+]([O-])c1ccc(CSCc2ccc(Cl)cc2)cc1 11.6%
O=C(O)CCNc1ncnc2nc[nH]c12 -5.64%
COc1ccc(Cc2ccccc2C(=O)O)c2ccccc12 -28.9%
O[C@@H](c1cc(C(F)(F)F)nc2c(Cl)cc(Cl)cc12)[C@@H]1CCCCN1 -0.0324%
O=C(O)C[C@H](S)C(=O)O -8.04%
CC(C)C12CC[C@@]3(CC[C@H]4[C@@](C)(CCC[C@]4(C)C(=O)O)[C@@H]3C1)[C@@H](CN)C2 1.18%
Cc1ccc(C)c(/C(=N\N=C(N)N)C2CC2)c1 4.46%
Nc1ncnc2c1ncn2[C@H]1O[C@@H](C(=O)O)[C@@H](O)[C@H]1O 6.21%
Oc1c(CN2CCN(c3ccccc3)CC2)cc(Br)c2cccnc12 -0.132%
N/N=C1/CC(=O)NC(=O)N1 -13%
N[C@@H](CC1=CS(=O)(=O)c2ccc(Cl)cc21)C(=O)O -1.77%
C[N+]1([C@H](CO)Cc2c[nH]c3ccccc23)Cc2ccccc2C1 13.4%
c1ccc(C[n+]2cccc(-c3cc4ccccc4[nH]3)c2)cc1 -0.473%
C[N+](C)(C)CCCSc1nc2ccccc2[nH]1 -0.948%
Cc1cc(=Nc2ccc3c(c2)c(N)cc(C)[n+]3C)nc(N)n1C -8.63%
COc1ncc2nc(CCc3ccccc3)c(=O)n(C)c2n1 -1.2%
C[C@H](NC(=O)c1ccc(Cl)c(Cl)c1)c1ccc(-c2ccccc2)cc1 -12.5%
COc1ccc2cc1Oc1ccc(cc1)C[C@@H]1c3c(cc(OC)c4c3Oc3cc5c(cc3O4)CCN[C@H]5C2)CCN1C 14.2%
O=C(O)/C=C\C(=O)Nc1cccc2c1-c1ccccc1C2=O -4.51%
O=C(O)/C=C\C(=O)N1Cc2cc3ccccc3nc2C1 12.1%
O=C(Nc1cccc2cccnc12)[C@@H]1[C@@H](C(=O)O)[C@H]2CC[C@@H]1O2 -11%
CC(C)C(=O)C(C)(C)CCc1ccccn1 1.04%
OCCN(CCO)c1ncnc2nc[nH]c12 -0.624%
CCN(CC)CC[n+]1ccc2c(C)c3[nH]c4ccc(O)cc4c3c(C)c2c1 26.1%
CN(C)CCC(=O)[C@@]1(O)CC[C@H]2[C@H]3CC=C4C[C@@H](O)CC[C@]4(C)[C@H]3CC[C@]21C -18.3%
O=C1C=CC(=Nc2cccc3c(N=C4C=CC(=O)O4)cccc23)O1 -22.4%
COc1ccc2c3c(ccc2c1)N[C@H](C(=O)O)CC3 -6.67%
N=C1CCC[C@@H]1C(=S)SCCC(N)=O -12.4%
CCN(CC)CC[n+]1ccc2c(C)c3[nH]c4ccccc4c3c(C)c2c1 29.6%
O=CN1CCN(C[C@H](O)CN2CCCCC2)CC1 8.12%
Oc1cc(O)c2c(c1)O[C@@H](c1ccc(O)c(O)c1)[C@H](O[C@@]1(c3cc(O)c(O)c(O)c3)Oc3cc(O)cc(O)c3[C@H](O)[C@@H]1O)C2 -22.3%

Target: Glucocorticoid receptor (Homo sapiens) (UniProt P04150)
Experiment: GR-GFP Redistribution (AID 450;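 active means compounds whose dose series gives a full or clear partial fitted curve of increased nuclear translocation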; further: potency means the concentration at half of the fitted maximal effect)
Details: U2OS GR-GFP nuclear translocation, laser cytometry, 2 h

Chain of Glucocorticoid receptor (Homo sapiens) (P04150 whole entry, looked up): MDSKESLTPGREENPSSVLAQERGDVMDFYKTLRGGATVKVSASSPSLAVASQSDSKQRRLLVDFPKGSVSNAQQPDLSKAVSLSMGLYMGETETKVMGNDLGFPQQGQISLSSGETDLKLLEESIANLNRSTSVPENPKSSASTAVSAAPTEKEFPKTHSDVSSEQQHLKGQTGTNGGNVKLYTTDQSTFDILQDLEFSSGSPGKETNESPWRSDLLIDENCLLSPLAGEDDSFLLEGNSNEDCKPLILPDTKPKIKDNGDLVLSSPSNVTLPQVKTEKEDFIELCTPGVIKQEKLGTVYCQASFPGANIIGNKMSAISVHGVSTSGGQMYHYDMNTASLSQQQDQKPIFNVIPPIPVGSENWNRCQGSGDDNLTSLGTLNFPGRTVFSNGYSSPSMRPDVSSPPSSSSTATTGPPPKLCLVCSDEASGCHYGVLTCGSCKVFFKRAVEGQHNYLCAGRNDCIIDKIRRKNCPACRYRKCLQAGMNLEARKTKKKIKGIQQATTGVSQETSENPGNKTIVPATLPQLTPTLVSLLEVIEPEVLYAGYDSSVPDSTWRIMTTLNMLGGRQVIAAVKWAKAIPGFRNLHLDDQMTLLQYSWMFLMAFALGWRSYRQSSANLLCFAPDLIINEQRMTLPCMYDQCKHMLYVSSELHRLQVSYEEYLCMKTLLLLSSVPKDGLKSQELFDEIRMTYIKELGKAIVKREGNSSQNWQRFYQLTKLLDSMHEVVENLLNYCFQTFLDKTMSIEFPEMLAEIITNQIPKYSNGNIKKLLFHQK

Potency, inactive:
O=C(O)[C@H]1CC=CC[C@@H]1C(=O)Nc1cccc(O)c1 > 46 µM
O[C@@H](c1cc([C@@]23C[C@H]4CC[C@@H]2C[C@H](C4)C3)nc2c(Cl)cc(Cl)cc12)[C@@H]1CCCCN1 > 46 µM
CCOC(=O)c1cnc(N(C)C)nc1SC(=N)N > 46 µM
OC[C@@H]1O[C@H](n2cnc3c(/C=C(\O)c4ccccc4)ncnc32)[C@H](O)[C@@H]1O > 46 µM
Cc1nc2ccccc2nc1-c1ccc(N=[N+]([O-])c2ccc(-c3nc4ccccc4nc3C)cc2)cc1 > 46 µM
O=C1[C@@H]2[C@@H](C(=O)N1c1ccc(OCc3ccccc3)cc1)[C@@H]1c3ccccc3[C@@H]2[n+]2ccccc21 > 46 µM
Cc1ccc(C2=C(Cl)C(=O)C(c3ccc(C)cc3)=C(Cl)C2=O)cc1 > 46 µM
C[C@@]12CC[C@@H]3[C@H](CCC4=CC(=O)CC[C@]43C)[C@@H]1CC[C@@H]2C(=O)Cn1cnc2c(=S)nc[nH]c21 > 46 µM
Cc1ncn(-c2ccccc2O)c1C > 46 µM
O=[N+]([O-])c1ccc(CSCc2ccc(Cl)cc2)cc1 > 46 µM
O=C(O)CCNc1ncnc2nc[nH]c12 > 46 µM
COc1ccc(Cc2ccccc2C(=O)O)c2ccccc12 > 46 µM
O[C@@H](c1cc(C(F)(F)F)nc2c(Cl)cc(Cl)cc12)[C@@H]1CCCCN1 > 46 µM
O=C(O)C[C@H](S)C(=O)O > 46 µM
CC(C)C12CC[C@@]3(CC[C@H]4[C@@](C)(CCC[C@]4(C)C(=O)O)[C@@H]3C1)[C@@H](CN)C2 > 46 µM
Cc1ccc(C)c(/C(=N\N=C(N)N)C2CC2)c1 > 46 µM
Nc1ncnc2c1ncn2[C@H]1O[C@@H](C(=O)O)[C@@H](O)[C@H]1O > 46 µM
Oc1c(CN2CCN(c3ccccc3)CC2)cc(Br)c2cccnc12 > 46 µM
N/N=C1/CC(=O)NC(=O)N1 > 46 µM
N[C@@H](CC1=CS(=O)(=O)c2ccc(Cl)cc21)C(=O)O > 46 µM
C[N+]1([C@H](CO)Cc2c[nH]c3ccccc23)Cc2ccccc2C1 > 46 µM
c1ccc(C[n+]2cccc(-c3cc4ccccc4[nH]3)c2)cc1 > 46 µM
C[N+](C)(C)CCCSc1nc2ccccc2[nH]1 > 46 µM
Cc1cc(=Nc2ccc3c(c2)c(N)cc(C)[n+]3C)nc(N)n1C > 46 µM
COc1ncc2nc(CCc3ccccc3)c(=O)n(C)c2n1 > 9.22 µM
C[C@H](NC(=O)c1ccc(Cl)c(Cl)c1)c1ccc(-c2ccccc2)cc1 > 46 µM
COc1ccc2cc1Oc1ccc(cc1)C[C@@H]1c3c(cc(OC)c4c3Oc3cc5c(cc3O4)CCN[C@H]5C2)CCN1C > 46 µM
O=C(O)/C=C\C(=O)Nc1cccc2c1-c1ccccc1C2=O > 46 µM
O=C(O)/C=C\C(=O)N1Cc2cc3ccccc3nc2C1 > 46 µM
O=C(Nc1cccc2cccnc12)[C@@H]1[C@@H](C(=O)O)[C@H]2CC[C@@H]1O2 > 46 µM
CC(C)C(=O)C(C)(C)CCc1ccccn1 > 46 µM
OCCN(CCO)c1ncnc2nc[nH]c12 > 46 µM
CCN(CC)CC[n+]1ccc2c(C)c3[nH]c4ccc(O)cc4c3c(C)c2c1 > 46 µM
CN(C)CCC(=O)[C@@]1(O)CC[C@H]2[C@H]3CC=C4C[C@@H](O)CC[C@]4(C)[C@H]3CC[C@]21C > 46 µM
O=C1C=CC(=Nc2cccc3c(N=C4C=CC(=O)O4)cccc23)O1 > 46 µM
COc1ccc2c3c(ccc2c1)N[C@H](C(=O)O)CC3 > 46 µM
N=C1CCC[C@@H]1C(=S)SCCC(N)=O > 46 µM
CCN(CC)CC[n+]1ccc2c(C)c3[nH]c4ccccc4c3c(C)c2c1 > 46 µM
O=CN1CCN(C[C@H](O)CN2CCCCC2)CC1 > 46 µM
Oc1cc(O)c2c(c1)O[C@@H](c1ccc(O)c(O)c1)[C@H](O[C@@]1(c3cc(O)c(O)c(O)c3)Oc3cc(O)cc(O)c3[C@H](O)[C@@H]1O)C2 > 46 µM

— PubChem BioAssay (NCATS)
